Shown is part of a subset that was picked to be rich in hits.
DT40 TDP1 no CPT: qHTS for Inhibitors of human tyrosyl-DNA phosphodiesterase 1 (TDP1): qHTS in cells in absence of CPT; DT40 Tdp1-/- hTDP1 cells, no CPT, ATP luminescence, 48 h; Potency, µM (top dose mostly 46.2 µM), for inactives: at the highest dose activity change, negative = growth inhibition, most hits filed as inhibitors; 420,000 tested, 15% active; AID 686978, 2013; further: potency means the concentration at half of the fitted maximal effect; nearly all actives have a fitted effect of over 55% in size
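No-CPT arm: Tdp1-/-;hTDP1 DT40 cells (400/well) plus compounds, incubated ≥48 hr at 37 °C. Readout CellTiter-Glo luminescence.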
HT1080 IDH1KD tx: qHTS for induction of synthetic lethality in tumor cells producing 2HG: qHTS for the HT-1080-IDH1KD cell line | HT-1080 IDH1 knockdown viability, ATP luminescence, 48 h | Potency, µM (doses to about 46.1 µM), for the others: at the top dose activity, negative = toxicity, most hits filed as cytotoxic | 360,000 tested, 2% active | AID 686971, 2013;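 further: potency means the concentration at half of the fitted maximal effect; 0% = DMSO wells and -100% = cell-free medium wells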
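% activity derives from luminescence (CellTiter-Glo), normalised to DMSO and no-cell wells. HT-1080-IDH1KD cells, 750/well, had 48 h compound exposure at 37 °C.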
HT1080-NT tox: qHTS for induction of synthetic lethality in tumor cells producing 2HG: qHTS for the HT-1080-NT fibrosarcoma cell line | HT-1080-NT fibrosarcoma viability, CellTiter-Glo ATP luminescence, 48 h | 360,000 tested, 1.6% active | Potency, µM (top dose mostly 46.1 µM), for inactives: at the highest dose activity, negative = less viability, actives largely listed as cytotoxic;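 further: NT is the 2HG producing partner of a matched IDH1 knockdown line; potency means the concentration at half of the fitted maximal effect; 0% = DMSO-treated cells and -100% = media-only wells without cells; nearly all actives have a fitted effect of over 55% in size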
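HT-1080-NT; 750 cells/well; 5% FBS RPMI; 48 h compound, 37 degrees C; CellTiter-Glo luminescence; curve fitting and curve-class assignment.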
IL-1B inflam inh: qHTS for Inhibitors of Inflammasome Signaling: IL-1-beta AlphaLISA Primary Screen; THP-1 LPS/ATP IL-1B secretion, AlphaLISA, 16 h; active compounds read low; activity change, % at 57.5 µM; 360,000 tested, 4.7% active; in the data active means activity change below about -50%; inconclusive means mostly about -30% to -49%
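THP-1 cells pretreated 1 hr with compounds (up to 57.5 uM final), then stimulated with LPS (250 ng/mL final) plus ATP (1.25 mM final); secreted IL-1B measured by AlphaLISA after 16 hr, decreased signal indicating inhibition.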
12-LOX inh: Primary qHTS assay for inhibitors of human arachidonate 12S-lipoxygenase (ALOX12): Round 2 | Polyunsaturated fatty acid lipoxygenase ALOX12 (Homo sapiens), P18054 | purified 12hLO, xylenol orange hydroperoxide absorbance | Potency, µM (top dose mostly 108 µM), for the others: at the top dose activity change, negative = inhibition, actives largely listed as inhibitors | 580,000 tested, 1.1% active; further: potency means the concentration at half of the fitted maximal effect
Target sequence (P18054 whole entry, looked up): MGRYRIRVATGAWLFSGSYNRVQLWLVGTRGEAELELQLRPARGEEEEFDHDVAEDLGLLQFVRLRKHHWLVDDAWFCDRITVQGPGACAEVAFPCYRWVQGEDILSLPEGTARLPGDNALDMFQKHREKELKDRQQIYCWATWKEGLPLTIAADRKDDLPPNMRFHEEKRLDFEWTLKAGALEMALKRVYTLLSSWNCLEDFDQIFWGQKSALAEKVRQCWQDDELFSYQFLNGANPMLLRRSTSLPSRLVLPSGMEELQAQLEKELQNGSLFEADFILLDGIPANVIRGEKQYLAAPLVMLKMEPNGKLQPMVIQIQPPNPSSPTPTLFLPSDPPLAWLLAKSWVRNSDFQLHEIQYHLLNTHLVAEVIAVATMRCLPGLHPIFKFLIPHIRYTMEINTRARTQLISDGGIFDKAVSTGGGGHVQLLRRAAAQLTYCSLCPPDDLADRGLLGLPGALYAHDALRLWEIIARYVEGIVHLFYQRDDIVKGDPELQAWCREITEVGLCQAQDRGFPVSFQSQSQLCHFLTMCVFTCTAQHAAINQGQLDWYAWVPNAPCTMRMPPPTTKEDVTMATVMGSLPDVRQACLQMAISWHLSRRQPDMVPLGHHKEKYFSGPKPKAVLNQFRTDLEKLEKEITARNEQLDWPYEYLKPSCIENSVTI
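Hydroperoxide product was detected by ferrous iron/xylenol orange as the 573 to 405 nm absorbance ratio. Arachidonic acid at 40 uM (final) was turned over for 30 min at room temperature by 150 nM human 12hLO, pH 7.0 Hepes buffer, after 15 min compound preincubation.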
DT40 TDP1 CPT: qHTS for Inhibitors of human tyrosyl-DNA phosphodiesterase 1 (TDP1): qHTS in cells in presence of CPT; 420,000 tested, 12% active; Potency, µM (highest dose often 46.2 µM), for inactives: at the top dose activity change, negative = growth inhibition, usual class: inhibitors; chicken DT40 Tdp1-/-;hTDP1 cells + 20 nM CPT, ATP luminescence, 48 h; further: potency means the concentration at half of the fitted maximal effect; nearly all actives have a fitted effect of over 55% in size
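Cell growth measured by CellTiter-Glo luminescence after a minimum 48 h, 37 C compound exposure with 20 nM CPT in Tdp1-knockout DT40 cells stably expressing hTDP1, seeded 400/well; qHTS titration format.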
Starred values were filed as active, the others as inactive; ! = a repeat was not active; [ ] = remark or other dose. Unless noted, the call rests on the fitted dose curve; in most records, active means well fitted curve in the direction sought with a large enough effect; inconclusive means small, poorly fitted or top-dose-only effect, or another doubt; inactive means no such curve, though single readings can be large; an effect the other way counts as inactive or inconclusive. Unless noted, on the % scale 0 is the no-effect control and ±100 the full control effect.

How did O=C(Nc1cccc(S(=O)(=O)N2CCOCC2)c1)c1cccc(CN2CCCC2=O)c1 do in these assays?
12-LOX inh: 6%

What do the screens show for `COc1ccc(NC(=O)COc2ccc3c(C)c(C)c(=O)oc3c2)cc1`?
12-LOX inh: -4%

What do the screens show for `O=C(Nc1ccccc1)C1CCN(S(=O)(=O)c2ccc3c(c2)CCCN3C(=O)C2CCC2)CC1`?
DT40 TDP1 no CPT: inconclusive; 12-LOX inh: 4%; DT40 TDP1 CPT: inconclusive

What do the screens show for `CCOC(=O)c1cc(-c2ccco2)nc2c1c(C)nn2-c1cccc(Cl)c1`?
DT40 TDP1 no CPT: inconclusive; HT1080 IDH1KD tx: 19%; HT1080-NT tox: 1%; IL-1B inflam inh: 9; 12-LOX inh: 14µM*!; DT40 TDP1 CPT: -28%

How did COc1ccc(NC(=S)NNC(=O)c2ccccc2OC(F)F)cc1 do in these assays?
DT40 TDP1 no CPT: 18µM*; HT1080 IDH1KD tx: 3.5µM*; HT1080-NT tox: 3.5µM*; IL-1B inflam inh: -15; 12-LOX inh: -2%; DT40 TDP1 CPT: 13µM*

Results for CCOc1ccc(C2=C/C(=C/c3cccnc3)C(=O)O2)cc1 ?
DT40 TDP1 no CPT: inconclusive; HT1080 IDH1KD tx: 8%; HT1080-NT tox: 11%; IL-1B inflam inh: 3; 12-LOX inh: -30%; DT40 TDP1 CPT: inconclusive

What do the screens show for `CCOC(=O)C1=C(C)N(c2ccc(C)cc2)C(=O)/C1=C\c1ccc(O)c(OC)c1`?
DT40 TDP1 no CPT: 21µM*; HT1080 IDH1KD tx: -6%; HT1080-NT tox: -6%; IL-1B inflam inh: 0; 12-LOX inh: inconclusive; DT40 TDP1 CPT: 15µM*

How did COc1cc(C2C(C#N)=C(N)Oc3cc4c(cc32)OCO4)cc(OC)c1OC (stereo not drawn) do in these assays?
DT40 TDP1 no CPT: 0.16µM*; HT1080 IDH1KD tx: 0.029µM*; HT1080-NT tox: 0.037µM*; IL-1B inflam inh: 81; 12-LOX inh: inactive; DT40 TDP1 CPT: 0.18µM*

What do the screens show for `CC(C)(C)C(=O)N1CC[C@H]2CC(=O)N(Cc3cccnc3)CC[C@H]2C1`?
12-LOX inh: 33%[176 µM]

How did NC(=O)COc1cc(OCC(N)=O)c(Cl)cc1Cl do in these assays?
12-LOX inh: 5%

What do the screens show for `COc1ccc(CC2(CO)CCN(C(C)Cc3ccc(Cl)cc3)CC2)cc1` (stereo not drawn)?
DT40 TDP1 no CPT: inconclusive; HT1080 IDH1KD tx: inconclusive; HT1080-NT tox: inconclusive; IL-1B inflam inh: -67*; 12-LOX inh: inconclusive; DT40 TDP1 CPT: inconclusive

What do the screens show for `Cc1cc(OCc2cccc(Cl)c2)c(C)cc1CN1CCOCC1`?
DT40 TDP1 no CPT: inconclusive; HT1080 IDH1KD tx: -21%; HT1080-NT tox: -6%; IL-1B inflam inh: -1; 12-LOX inh: -14%; DT40 TDP1 CPT: 18µM*

Results for CCn1c(NCc2ccc(OC)c(OC)c2)nc2ccccc21 ?
DT40 TDP1 no CPT: 9.2µM*; 12-LOX inh: -5%; DT40 TDP1 CPT: inconclusive

Results for COc1ccc(/C=C/C(=O)Nc2cc(S(=O)(=O)N3CCOCC3)ccc2OC)cc1 ?
DT40 TDP1 no CPT: -16%; HT1080 IDH1KD tx: 5%; HT1080-NT tox: 14%; IL-1B inflam inh: -27; 12-LOX inh: inconclusive; DT40 TDP1 CPT: -27%

How did O=C(Cc1ccc(Br)cc1)NC1CCN(C2CC2)C1 (stereo not drawn) do in these assays?
12-LOX inh: 29%

What do the screens show for `O=C(NCc1cccs1)C1CC(c2ccc(Cl)cc2)=NO1` (stereo not drawn)?
DT40 TDP1 no CPT: 12µM*; HT1080 IDH1KD tx: inconclusive; HT1080-NT tox: -22%; IL-1B inflam inh: 4; 12-LOX inh: 4%; DT40 TDP1 CPT: 13µM*

How did O=C(CSc1cccc(C(F)(F)F)c1)N1CCN(S(=O)(=O)c2ccccc2)CC1 do in these assays?
DT40 TDP1 no CPT: inconclusive; HT1080 IDH1KD tx: -13%; HT1080-NT tox: -7%; IL-1B inflam inh: -55*; 12-LOX inh: -26%; DT40 TDP1 CPT: inconclusive

What do the screens show for `CCN(Cc1ccccc1)S(=O)(=O)c1ccc(F)c(C(=O)Nc2cc(C)ccc2OC)c1`?
DT40 TDP1 no CPT: inconclusive; 12-LOX inh: -17%; DT40 TDP1 CPT: 26µM*
